High-throughput results (PubChem BioAssay)
TLR4-MyD88 BLA: inhibitors of human TLR4-MyD88 binding; inhibition, % at 8.4 µM; O00206+Q99836; 0.18% of 200,000 active; HeLa CL3-4 TLR4/MyD88 BLA complementation, FRET ratio; in the data active means inhibition above about 25%;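 further: 0% = vehicle and 100% = reference inhibitor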
NTR1 ag: agonists of human neurotensin receptor NTR1; 0.17% of 330,000 active; NTR1-U2OS beta-arrestin-GFP spot imaging, agonist mode; P30989; activation, % at 20 µM;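 active means activation at or above 40% of the spot to cytoplasm intensity ratio, with at least 20 cells analyzed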;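 further: 0% = DMSO without peptide and 100% = 100 nM NTR1 peptide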
Beta2AR agonist: human beta-2 adrenergic receptor agonism by FAP. P07550. Am2.2-beta2AR cells, FAP receptor internalization, flow cytometry. response, % (test concentration not listed). 0.43% of 340,000 active;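 active means response above a set limit, near 3 SD of response in nonfluorescent compounds, cut at about 42% in these data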
A1 inh: inhibitors of the anti-apoptotic protein A1, read as caspase activation | caspase activation, % (test concentration not listed) | 0.066% of 330,000 active | MEF A1-2A-BIM cells, Caspase-Glo 3/7 luminescence, 3 h; percent of clofoctol response, vehicle zero;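 active means over half of replicate activation scores above 10%, or exactly half above 10 with the replicate mean above 10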
TLR9-MyD88 block: blocks human TLR9 binding to MyD88 | AID 504734 | 0.21% of 340,000 active | CHO BLA complementation TLR9-MyD88, CCF4 FRET ratio | inhibition, % at 4.98 µM;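 active means inhibition above the mean over all tested compounds plus 3 SD, cut at about 21% in these data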;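 further: 0% = DMSO only wells and 100% = clavulanate BLA inhibitor control wells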
NOD2-RIPK2 inh: inhibitors of human NOD2-RIPK2 interaction; 0.38% of 360,000 active; AID 624267; inhibition, % at 4.98 µM; CHO BLA complementation NOD2-RIPK2, CCF4 ratio; in the data active means inhibition above about 21%;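 further: 0% = vehicle only and 100% = reference blocker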
TLR4 MyD88 cnf: confirmation of human TLR4-MyD88 binding inhibitors. 50% of 350 active. shares compounds with TLR4-MyD88 BLA. HeLa CL3-4 BLA complementation, CCF4 FRET ratio. inhibition, % at 8.4 µM;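 active means mean inhibition across three repeat runs above about 25% carried over from the earlier screen, limit read from the data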;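 further: plate controls were DMSO only for no effect and clavulanic acid blocking BLA at full dose for full effect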
BLA inhibitor ct: inhibits beta-lactamase activity, counter-screen to TLR4-MyD88 binding inhibitors. 63% of 350 active. HeLa BLA reporter, CCF4 FRET ratio. shares compounds with TLR4-MyD88 BLA. inhibition, % at 8.4 µM. AID 1237;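 active means mean inhibition over three repeats above about 26% taken from the earlier screen, limit read from the data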;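 further: HeLa cells stably expressing beta-lactamase reporter as counterscreen for TLR4-MyD88 inhibitors; 0% = DMSO and 100% = clavulanic acid full inhibition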
NTR1 ag confirm: confirmation of agonists of human NTR1 | AID 504550 | 38% of 480 active | shares compounds with NTR1 ag | activation, % at 20 µM | NTR1-U2OS beta-arrestin-GFP translocation imaging;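 active means mean activation at 20 µM of at least 40%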;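 further: 0% = DMSO without peptide and 100% = 100 nM NTR1 peptide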
NOD2 RIPK2 conf: NOD2-RIPK2 interaction inhibition confirmed | shares compounds with NOD2-RIPK2 inh | CHO cells, NOD2-RIPK2 BLA complementation, CCF4 FRET | inhibition, % at 4.98 µM | 70% of 1,200 active | AID 624370;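 active means mean inhibition across replicates above a set limit taken from the earlier primary screen, cut at about 21% in these data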;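 further: 0% = DMSO-only wells and the high end = clavulanate BLA-blocked wells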
NOD2 BLA counter: hits BLA reporter in NOD2-RIPK2 inhibitor counterscreen; shares compounds with NOD2-RIPK2 inh; CHO BLA reporter, CCF4 FRET ratio; inhibition, % at 4.98 µM; 57% of 1,200 active;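 active means mean inhibition above the low-control mean inhibition plus three low-control SD, cut at about 11% in these data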;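 further: 0% = DMSO only wells and 100% = clavulanate high control wells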
An asterisk follows results filed as active; . = no result shown. Compounds with a hit are over-represented: about 0.97% of the library has one in this group of screens.

SMILES	TLR4-MyD88 BLA	NTR1 ag	Beta2AR agonist	A1 inh	TLR9-MyD88 block	NOD2-RIPK2 inh	NTR1 ag confirm	others
CC(C)c1ccc(/C=N/NC(=O)CN(c2cccc(Cl)c2Cl)S(C)(=O)=O)cc1	-1.0	48.1*	4.0	-0.5	-3.1	0.2	39.6
c1ccc(-n2cc(CN3CCCC(CN4CCCC4)C3)c(-c3ccc4c(c3)OCO4)n2)cc1 (stereo not given)	6.5	-1.1	15.3	-0.5	-1.7	1.9	.
CC(Oc1ccc(C#N)cc1)C(=O)Nc1ccc(-n2cnnn2)cc1 (stereo not given)	.	1.4	-0.9	.	-2.2	8.2	.
Cc1ccc2nc(-c3ccc(NC(=O)C(C)Sc4nncs4)cc3)sc2c1 (stereo not given)	.	48.6*	37.5	-1.5	0.2	-4.8	32.1
CC(C)NC(=O)COc1ccc(S(=O)(=O)N2CCCC2)cc1	.	-0.1	-9.7	-0.6	-1.3	-3.2	.
Cc1nc(N2N=C3/C(=C/c4ccc(F)cc4)CCCC3C2c2ccc(F)cc2)sc1C(=O)N(C)C (stereo not given)	41.5*	15.5	4.1	.	20.7	42.4*	.	TLR4 MyD88 cnf=37.4*;BLA inhibitor ct=64.8*;NOD2 RIPK2 conf=57.2*;NOD2 BLA counter=65.0*
O=C(CCCN1C(=O)/C(=C\c2cccs2)SC1=S)NNC(=O)c1cccnc1	5.9	2.0	2.9	-0.1	-3.3	-0.3	.
NNc1nc(-c2ccccc2Cl)c2cc(Br)ccc2n1	.	1.5	4.0	0.4	2.2	2.7	.
COc1ccc(-c2cc(N)n(S(=O)(=O)c3c(F)c(F)c(F)c(F)c3F)n2)cc1OC	27.4*	-2.0	-238.8	0.2	18.0	59.4*	.	TLR4 MyD88 cnf=17.1;BLA inhibitor ct=-10.6;NOD2 RIPK2 conf=85.6*;NOD2 BLA counter=18.5*
O=C(COC(=O)c1cccc(S(=O)(=O)N2CCOCC2)c1)NCc1ccc2c(c1)OCO2	.	-0.1	2.8	1.1	3.9	0.1	.
O=C(NCCCNC(=O)c1ccccc1)c1ccccc1	.	1.8	6.2	-0.1	.	-6.0	.
COc1ccc(OC)c(CCNC(=O)Cc2ccc(NC(=O)C3=C(C)OCCS3)cc2)c1	.	.	.	.	-7.1	2.3	.
N#C/C(=C/c1ccc(-c2ccc(S(N)(=O)=O)cc2)o1)C(=O)Nc1ccccc1	-2.8	10.6	3.0	-0.8	14.1	16.7	.
CC(C)(C)OC(=O)N1CCC(C(=O)N[C@H](Cc2ccccc2)C(=O)O)CC1	-10.5	0.5	9.0	-0.1	5.9	4.4	.
Nc1cccc(-c2cnc3ccccc3n2)c1	.	0.4	5.6	-6.4	-3.4	-3.8	.
COc1cccc(-c2csc(NC(=O)Nc3ccccc3)n2)c1	.	72.5*	0.1	-0.4	6.8	-8.9	22.5
O=S(=O)(NCC(Nc1ccccc1)c1ccccc1)c1ccc(Cl)cc1 (stereo not given)	0.6	43.9*	31.8	-1.8	-16.3	7.1	7.5
CCOC(=O)c1ccc(NC(=O)C2CCCN(S(=O)(=O)c3ccc(F)cc3)C2)cc1 (stereo not given)	0.9	53.4*	34.8	.	-9.9	5.0	22.2
CCOC(=O)C1=C(CSc2nc(-c3ccccc3)ccc2C#N)OC(N)=C(C#N)C1c1cccnc1 (stereo not given)	26.6*	-2.8	-50.0	0.5	14.4	21.2*	.	TLR4 MyD88 cnf=6.5;BLA inhibitor ct=15.4;NOD2 RIPK2 conf=26.2*;NOD2 BLA counter=36.9*
COc1cc(/C=N/Nc2nc(-c3ccc(S(=O)(=O)N(C)C)cc3)cs2)ccc1O	.	70.5*	23.5	-0.8	7.8	3.4	79.2*
